Reference: PubChem BioAssay AID1159580 (chemical genetic matrix, 2015)
Where “and” joins values, the source holds several entries; their conditions need not be identical. Identical values can stand only once. About 2,000 (36%) of roughly 5,500 compounds were called active. Another 18% or so got no clear call; they are omitted. Rule as the data show it: active = normalized growth mostly below about 0.91 (no sharp cut-off); inconclusive = no clear call, values can overlap the other calls; inactive = mostly above about 0.92. Some of the results follow.

Experiment: chemical genetic growth profiling, strain panel (AID 1159580);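 also: tested at 20 µM; growth read once vehicle control cultures reached saturation at 30 °C; 1 = growth at the plate median or of vehicle wells; lower values mean less growth of the strain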
Settings: S. cerevisiae deletion strains, growth OD

Measured: normalized growth

CCC1(c2ccccc2)C(=O)NCNC1=O
inactive: locus YAL013W, strain DEP1, stronger effect = lower value 1.01 | locus YAL021C, strain ccr4, stronger effect = lower value 1 | locus YAL026C, strain drs2, stronger effect = lower value 0.991 | locus YAL030W, strain snc1, stronger effect = lower value 1.01 | locus YAL040C, strain CLN3, stronger effect = lower value 0.982 | locus YBL061C, strain skt5, stronger effect = lower value 1.01 | locus YBR009C, strain hhf1, stronger effect = lower value 0.997 | locus YBR021W, strain FUR4, stronger effect = lower value 1 | locus YBR023C, strain chs3, stronger effect = lower value 1.01 | locus YBR171W, strain sec66, stronger effect = lower value 0.991 | locus YBR229C, strain ROT2, stronger effect = lower value 1 | locus YBR231C, strain swc5, stronger effect = lower value 1 | locus YBR279W, strain paf1, stronger effect = lower value 1.02 | locus YCL011C, strain gbp2, stronger effect = lower value 0.978 | locus YCL016C, strain dcc1, stronger effect = lower value 1.01 | locus YCL029C, strain bik1, stronger effect = lower value 0.994 | locus YCL061C, strain MRC1 (second series), stronger effect = lower value 0.993 | locus YCL061C, strain MRC1, stronger effect = lower value 0.988 | locus YCL069W, strain vba3, stronger effect = lower value 0.99 | locus YCR088W, strain abp1, stronger effect = lower value 0.984 | locus YDL005C, strain med2, stronger effect = lower value 1.01 | locus YDL035C, strain GPR1, stronger effect = lower value 1.01 | locus YDL040C, strain nat1, stronger effect = lower value 1.01 | locus YDL074C, strain BRE1, stronger effect = lower value 1.01 | locus YDL101C, strain DUN1, stronger effect = lower value 1.01 | locus YDL134C, strain PPH21, stronger effect = lower value 0.998 | locus YDL185W, strain tfp1, stronger effect = lower value 0.991 | locus YDL192W, strain arf1, stronger effect = lower value 0.999 | locus YDR001C, strain nth1, stronger effect = lower value 0.987 | locus YDR069C, strain doa4, stronger effect = lower value 0.998 | locus YDR101C, strain arx1, stronger effect = lower value 1.01 | locus YDR137W, strain rgp1, stronger effect = lower value 1.02 | locus YDR150W, strain NUM1, stronger effect = lower value 0.992 | locus YDR159W, strain sac3, stronger effect = lower value 0.994 | locus YDR162C, strain NBP2, stronger effect = lower value 1.01 | locus YDR195W, strain ref2 0.992 | locus YDR297W, strain sur2, stronger effect = lower value 1.01 | locus YDR318W, strain mcm21, stronger effect = lower value 1 | locus YDR334W, strain swr1, stronger effect = lower value 1 | locus YDR335W, strain msn5, stronger effect = lower value 1.01 | locus YDR363W, strain ESC2, stronger effect = lower value 0.969 | locus YDR388W, stronger effect = lower value 0.998 | locus YDR392W, strain spt3, stronger effect = lower value 0.958 | locus YDR502C, strain sam2, stronger effect = lower value 1 | locus YEL003W, strain gim4, stronger effect = lower value 0.975 | locus YEL037C, strain rad23, stronger effect = lower value 0.98 | locus YEL061C, strain CIN8 (second series), stronger effect = lower value 0.982 | locus YEL061C, strain CIN8, stronger effect = lower value 1 | locus YER002W, strain NOP16, stronger effect = lower value 0.988 | locus YER015W, strain faa2, stronger effect = lower value 0.99 | locus YER016W, strain bim1, stronger effect = lower value 1 | locus YER110C, stronger effect = lower value 1 | locus YER111C, strain swi4, stronger effect = lower value 0.99 | locus YER155C, strain BEM2 (second series), stronger effect = lower value 0.951 | locus YER155C, strain BEM2, stronger effect = lower value 0.998 | locus YER167W, strain BCK2, stronger effect = lower value 1 | locus YFR010W, strain ubp6, stronger effect = lower value 1 | locus YGL078C, strain dbp3, stronger effect = lower value 0.992 | locus YGL086W, strain mad1, stronger effect = lower value 1 | locus YGL167C, strain pmr1, stronger effect = lower value 1.01 | locus YGL173C, strain kem1, stronger effect = lower value 1 | locus YGL227W, strain vid30, stronger effect = lower value 0.98 | locus YGL240W, strain doc1, stronger effect = lower value 0.997 | locus YGL248W, strain PDE1, stronger effect = lower value 1 | locus YGL253W, strain hxk2, stronger effect = lower value 1 | locus YGR078C, strain PAC10, stronger effect = lower value 1.01 | locus YGR135W, strain pre9, stronger effect = lower value 0.995 | locus YGR252W, strain gcn5, stronger effect = lower value 0.987 | locus YHR013C, strain ard1, stronger effect = lower value 1.01 | locus YHR027C, strain rpn1, stronger effect = lower value 1.01 | locus YHR030C, strain SLT2, stronger effect = lower value 1 and 1.02 | locus YHR079C, strain IRE1 (second series), stronger effect = lower value 0.995 | locus YHR079C, strain IRE1, stronger effect = lower value 0.993 | locus YHR094C, strain hxt1, stronger effect = lower value 0.995 | locus YHR129C, strain ARP1, stronger effect = lower value 1.01 | locus YHR142W, strain chs7, stronger effect = lower value 1 | locus YHR200W, strain rpn10, stronger effect = lower value 0.995 | locus YIL066C, strain RNR3, stronger effect = lower value 1.01 | locus YIL073C, strain SPO22, stronger effect = lower value 1 | locus YIL125W, strain kgd1, stronger effect = lower value 1 | locus YIR030C, strain dcg1, stronger effect = lower value 0.997 | locus YJL092W, strain hpr5, stronger effect = lower value 0.975 | locus YJL095W, strain BCK1 (second series), stronger effect = lower value 1.01 | locus YJL095W, strain BCK1, stronger effect = lower value 1.01 and 1.02 | locus YJL115W, strain asf1, stronger effect = lower value 0.988 | locus YJL129C, strain trk1, stronger effect = lower value 0.967 | locus YJL134W, strain LCB3, stronger effect = lower value 1.01 | locus YJL154C, strain vps35, stronger effect = lower value 0.976 | locus YJL164C, strain tpk1, stronger effect = lower value 1 | locus YJL166W, strain qcr8, stronger effect = lower value 1.04 | locus YJL168C, strain set2, stronger effect = lower value 0.996 | locus YJL187C, strain SWE1 (second series), stronger effect = lower value 1.01 | locus YJL187C, strain SWE1, stronger effect = lower value 1.02 | locus YJR043C, strain POL32, stronger effect = lower value 1 | locus YJR066W, strain TOR1, stronger effect = lower value 0.967
